Screen size: about 390,000 compounds; about 910 (0.23%) were called active. Inconclusive results (about 5%) are left out. This excerpt belongs to a sample that is enriched for actives. A number with no mark means an inactive call. Calls follow the shape of the dose curve; as a rule, active = well fitted inhibition curve with a large enough effect; inconclusive = small, poorly fitted or top-dose-only effect; inactive = no such curve, though single readings can be large or run the other way.
% is scaled to controls: 0 for no effect and ±100 for the full control effect; potency is read from the fitted curve at half-maximal effect.

For this assay, the target named is Ubiquitin carboxyl-terminal hydrolase 1 (Homo sapiens) (UniProt O94782). As to the kind of experiment: Inhibitors of USP1/UAF1: Primary Screen. Also: nearly all actives have a fitted effect of over 60% in size. The following applies: recombinant USP1/UAF1, Ub-Rhodamine cleavage fluorescence; series mostly up to 57.1 µM; activity change, negative = inhibition: at the top concentration. From the text: Deubiquitinating enzymes (DUBs) are a class of enzymes that can cleave isopeptide bond formed between the C-terminal carboxylate of ubiquitin and a lysine side-chain amino group on the target protein. Among them, ubiquitin specific proteases (USPs) constitute the largest DUB family. Human USPs are emerging as promising targets for pharmacological intervention because of their connection to a number of human diseases, including prostate, colon and breast cancer (1, 2), pediatric acute lymphoblastic leukemia (3), and familial cylindromatosis (4). The advantage of inhibiting USPs lies in the potential specificity of therapeutic intervention that can lead to better efficacy and reduce nonspecific side effects. In a collaboration between the University of Delaware and the NIH Chemical Genomics Center, a high-throughput screen assay was developed to screen for USP1/UAF1 inhibitors. This miniaturized assay has a fluorescent read-out and is used to screen the NIH Molecular Libraries Small Molecule Repository (MLSMR) in order to identify a small molecule that inhibits USP1. NIH Chemical Genomics Center [NCGC] NIH Molecular Libraries Probe Centers Network [MLPCN] MLPCN Grant: DA030552 Assay Submitter (PI): Zhihao Zhuang, University of Delaware 1. Priolo, C., et al. (2006) The isopeptidase USP2a protects human prostate cancer from apoptosis. Cancer Res 66, 8625-8632 2. Popov, N., et al. (2007) The ubiquitin-specific protease USP28 is required for MYC stability. Nat Cell Biol 9, 765-774 3. De Pitta, C., et al. (2005) A leukemia-enriched cDNA microarray platform identifies new transcripts with relevance to the biology of pediatric acute lymphoblastic leukemia. Haematologica 90, 890-898 4. Kovalenko, A., et al. (2003) The tumour suppressor CYLD negatively regulates NF-kappaB signalling by deubiquitination. Nature 424, 801-805
Sequence of Ubiquitin carboxyl-terminal hydrolase 1 (Homo sapiens) (O94782 whole entry, looked up): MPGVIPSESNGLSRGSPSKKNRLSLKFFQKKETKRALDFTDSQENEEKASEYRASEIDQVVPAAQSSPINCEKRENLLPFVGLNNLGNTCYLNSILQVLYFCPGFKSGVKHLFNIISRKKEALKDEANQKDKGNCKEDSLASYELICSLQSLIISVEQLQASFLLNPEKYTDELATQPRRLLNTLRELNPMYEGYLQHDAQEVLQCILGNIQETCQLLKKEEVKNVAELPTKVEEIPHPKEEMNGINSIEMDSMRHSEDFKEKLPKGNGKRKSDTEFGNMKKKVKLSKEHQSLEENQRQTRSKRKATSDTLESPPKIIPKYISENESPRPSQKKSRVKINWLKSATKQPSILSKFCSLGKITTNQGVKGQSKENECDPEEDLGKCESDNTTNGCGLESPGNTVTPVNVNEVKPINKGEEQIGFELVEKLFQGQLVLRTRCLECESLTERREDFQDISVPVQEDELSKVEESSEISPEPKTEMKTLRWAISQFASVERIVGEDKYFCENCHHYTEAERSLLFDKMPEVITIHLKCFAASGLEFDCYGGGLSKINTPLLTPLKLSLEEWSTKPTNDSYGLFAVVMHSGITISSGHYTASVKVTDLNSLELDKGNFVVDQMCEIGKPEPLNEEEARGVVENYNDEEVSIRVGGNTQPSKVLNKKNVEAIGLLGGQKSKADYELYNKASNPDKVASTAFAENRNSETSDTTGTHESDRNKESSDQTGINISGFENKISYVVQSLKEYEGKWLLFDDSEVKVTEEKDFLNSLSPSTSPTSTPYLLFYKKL
3 microliters of reagents (buffer in columns 3 and 4 as negative control and 1nM USP1/UAF1 complex in columns 1, 2, and 5-48) are dispensed into Greiner black solid bottom 1536-well assay plates. Compounds are then transferred via Kalypsys pin tool equipped with 1536-pin array (10nl slotted pins, V&P Scientific, San Diego, CA). Following an incubation step of 15 min at room temperature, 1ul of Ub-Rho substrate (150nM final concentration) is added to initiate the reaction. The plates are immediately centrifuged at 1000 rpm for 15 seconds, and subsequently transferred to a ViewLux high-throughput CCD imager (PerkinElmer) wherein kinetic measurements of fluorescence are acquired using 480 nm excitation/540 nm emission filter set (6 reads every 60 seconds, see Table 1). All reagents are diluted in an assay buffer consisting of 50mM HEPES (pH 7.8), 0.5mM EDTA, 0.1 mg/ml BSA, 1mM TCEP, and 0.01% Tween-20.
On to `O=C(CCn1c(=O)c2sccc2n(Cc2ccc(F)cc2)c1=O)NCc1ccc2c(c1)OCO2`, for which the “activity change, negative = inhibition” value is -8.87%.

For `Brc1ccc(C2=CC(c3ccco3)n3ncnc3N2)cc1` (stereo unspecified), the Potency is 31.6 µM (active).

For `CCN(CC)CCCC(C)n1c2nc(=O)[nH]c(=O)c-2nc2cc(Cl)ccc21` (stereo unspecified), the Potency is 25.1 µM (active).

For the compound `COc1cc(OC)c(NC(=O)c2cnc(N3CCCC3)nc2C)cc1Cl`, the “activity change, negative = inhibition” value is -25.5%.

As to `Cc1c(NC(=O)Nc2ccc(F)c(Cl)c2)c(=O)n(-c2ccccc2)n1C`, the “activity change, negative = inhibition” value is -6.4%.

For the compound `CC(C)n1cnc2c(NCc3ccccc3)cc(OCC3CCN(C)CC3)cc21`, the Potency is 17.8 µM (active).

Regarding `COc1ccc(-n2c(=O)c3c(c4cc(OC)ccc4n3C)n(Cc3cccc(C)c3)c2=O)cc1`, the “activity change, negative = inhibition” value was -22.4%.

With `COc1ccc(OC)c2sc(N3CCN(C(=O)C4COc5ccccc5O4)CC3)nc12` (stereo unspecified), the “activity change, negative = inhibition” value is -8.78%.

Regarding `COc1ccc(CCNC(=O)c2cc3cccc4c3n2CC(C)S4)c(OC)c1OC` (stereo unspecified), the “activity change, negative = inhibition” value was -25.8%.

Take `CCN(CCCNC(=O)c1ccc(Sc2ccc(C)cc2)c(NC(C)=O)c1)c1cccc(C)c1`: the “activity change, negative = inhibition” value is -9.52%.

In the case of `COCCNC(=O)c1cc(-c2cccc(Cl)c2)on1`, the “activity change, negative = inhibition” value is -23.1%.

As to `CCOc1cc(C(=O)NCCc2csc3nc(-c4ccc(C)cc4)nn23)cc(OCC)c1OCC`, the “activity change, negative = inhibition” value is -9.17%.

For `O=C(C1CCC(Cn2c(=O)c3sccc3n(Cc3ccccc3F)c2=O)CC1)N1CCCCC1` (stereo unspecified), the “activity change, negative = inhibition” value is -29.1%.

With `CCOC(=O)c1c(NC(C)=O)c2c3c(sc2n1Cc1c(C)cc(C)cc1C)CCCC3`, the “activity change, negative = inhibition” value is -23.7%.

In the case of `CC(NC(=O)c1cc(Sc2ccc(F)cc2F)nc2ccccc12)c1ccccc1` (stereo unspecified), the “activity change, negative = inhibition” value is -9.65%.

Consider `Fc1ccc(Nc2nc(SCc3ccccc3Cl)nc3ccccc23)cc1`, for which the “activity change, negative = inhibition” value was -24.2%.

Consider `CN(C)S(=O)(=O)c1ccc(C(=O)N(Cc2cccnc2)c2nc3c(F)cc(F)cc3s2)cc1`, for which the “activity change, negative = inhibition” value is -12.4%.

In the case of `CCC(=O)N1CCc2cc(Br)cc(S(=O)(=O)Nc3ccc(C)cc3C)c21`, the “activity change, negative = inhibition” value was -10.7%.

Turning to `CCOC(=O)c1c(SCC(=O)Nc2cccc(C)c2C)nc(=O)[nH]c1C`, the “activity change, negative = inhibition” value was -6.81%.

Turning to `Cc1ccc(CCNC(=O)c2nnc(Cc3cccc(F)c3)o2)cc1`, the “activity change, negative = inhibition” value is -24.8%.

As for `O=C(/C=C(O)/C=C/c1ccc(O)cc1)/C=C/c1ccc(O)cc1`, the Potency was 28.2 µM (active).

`CCCSc1ncc(Cl)c(C(=O)Nc2c(C(=O)Nc3ccccc3)oc3ccccc23)n1`: the “activity change, negative = inhibition” value is -10.5%.

In the case of `O=C(O)c1ccc(Cn2c(SCc3ccc(F)cc3)nc3ccncc32)cc1`, the “activity change, negative = inhibition” value is 5.68%.

Regarding `O=C(CSCc1cnn(-c2ccccc2)c1-n1cccc1)NCc1ccccc1Br`, the “activity change, negative = inhibition” value is -11.6%.

Regarding `CCCN1CCN(CCCNC(=O)c2cnn(-c3ccc(C)cc3)c2-n2cccc2)CC1`, the “activity change, negative = inhibition” value is -10.7%.

With `Cc1ccc(-c2nc3cccc(C)n3c2Nc2ccc3c(c2)OCCO3)cc1`, the “activity change, negative = inhibition” value is -11.9%.

As to `CC(C)(C)c1ccc(C(=O)NCC(c2ccco2)S(=O)(=O)c2ccc(F)cc2)cc1` (stereo unspecified), the “activity change, negative = inhibition” value is -11.7%.

As to `CC1CCN(S(=O)(=O)c2ccc3c(c2)N(CC(=O)NCc2ccccc2Cl)C(=O)CO3)CC1`, the “activity change, negative = inhibition” value is -20.5%.

With `CCN(Cc1ccccc1)C(=O)c1cn(-c2cccc(OC)c2)c(=O)c2ccccc12`, the “activity change, negative = inhibition” value is -13.1%.

For the compound `COc1ccc(NC(=O)CCCN2C(=O)CCn3nc(-c4cn(C)c5ccccc45)cc32)cc1OC`, the “activity change, negative = inhibition” value is -13.8%.

On to `C#CCOCCOCCOCCNc1nc(N2CCN(C(=O)CCCCCCCCCCNC(=O)[C@H]([C@@H](C)CC)n3cc(CCCCN=C(N)N)nn3)CC2)nc(N2CCN(C(=O)CCCCCCCCCCNC(=O)[C@H](CO)n3cc(CCCSC)nn3)CC2)n1`, for which the Potency is 28.2 µM (active).

As to `CCOC(=O)c1c(C)n(S(=O)(=O)c2ccc(C)cc2C)c2ccc(NS(=O)(=O)c3ccc(C)cc3C)cc12`, the “activity change, negative = inhibition” value was -24.5%.

With `O=[N+]([O-])c1ccc(C=Nc2ccc(Cl)cc2Cl)s1`, the Potency was 28.2 µM (active).

Regarding `COc1ccccc1NC(=O)c1sc2nc(C)c(C(=O)Nc3ccc(Cl)cc3)c(-c3ccc(Br)cc3)c2c1N`, the “activity change, negative = inhibition” value is -11.8%.

On to `COc1ccc(-n2nc(C(=O)NCCc3ccc(Cl)cc3)c3c4ccccc4n(C)c3c2=O)cc1Cl`, for which the “activity change, negative = inhibition” value is 0.794%.

On to `Cc1ccc2c(c1)N(C(=O)Nc1ccc(Br)cc1F)CCO2`, for which the “activity change, negative = inhibition” value was -0.306%.

For `COc1cc(OC)c(NC(=O)c2c3c(nn2C)-c2ccccc2SC3)cc1Cl`, the “activity change, negative = inhibition” value is -25.8%.

For the compound `O=C(CC(c1cccs1)N1Cc2ccccc2C1=O)Nc1ccc(F)c(F)c1` (stereo unspecified), the “activity change, negative = inhibition” value was -15.1%.

With `CCOC(=O)N1CCc2c(sc3c2C(=O)NC(c2ccccc2F)N3)C1` (stereo unspecified), the “activity change, negative = inhibition” value was -21.4%.

Regarding `COCCNC(=O)c1ccc2c(c1)N(Cc1cccc(Cl)c1)C(=O)c1ccccc1S2(=O)=O`, the “activity change, negative = inhibition” value is -7.22%.

Take `Cc1ccc(CNC(=O)CSc2c3c(nc4cc(Cl)ccc24)CCCC3)cc1`: the “activity change, negative = inhibition” value was -18.4%.

As for `CCOC(=O)C1CCCN(S(=O)(=O)c2cc(-c3cc(C)no3)ccc2OC)C1` (stereo unspecified), the “activity change, negative = inhibition” value was -3.56%.

In the case of `CC(C)(C)OC(=O)N1CCC(c2c(C(=O)NCCc3ccsc3)cnn2-c2ccc(F)cc2F)CC1`, the “activity change, negative = inhibition” value was -26.8%.

Turning to `C#CCOCCOCCOCCNc1nc(N2CCOCC2)nc(N2CCN(C(=O)[C@H](Cc3ccc(O)cc3)n3cc(CCO)nn3)CC2)n1`, the “activity change, negative = inhibition” value was -26.5%.

Consider `CCOC(=O)c1c(C)[nH]c2c1-c1ccccc1C(=O)C2=O`, for which the Potency was 1.26 µM (active).

`COc1ccc(Cc2nc3ccc(C(=O)NCc4ccc(OC)cc4OC)cc3o2)cc1`: the “activity change, negative = inhibition” value is -4.95%.

These data come from PubChem BioAssay AID743255 (National Center for Advancing Translational Sciences (NCATS), 2014).
